Measured values taken from PubChem BioAssay (Tox21).
Several values for one entry are separate records, joined by “and”; a condition that tells them apart may be missing. Equal entries are not always repeated. More than one record can exist for a structure, and the calls need not agree. Activity calls are given as the source filed them. A call without a number means that no potency is given here. Unless noted, calls follow the shape of the dose curve; as a rule, active = well fitted curve in the direction sought with a large enough effect in the repeat runs; inconclusive = weak or mixed curves; inactive = no such curve, though single readings can be large; an effect the other way counts as inactive or inconclusive.

What was measured:
[1] = qHTS assay to identify small molecule antagonists of the thyroid receptor (TR) signaling pathway - cell viability counter screen (AID 743064); also: nearly all actives have a fitted effect of over 50% in size; also: potency is read from the fitted curve at half-maximal effect
Summary of the method: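 GH3.TRE-Luc rat pituitary cells carrying a TRE-luciferase reporter were treated with compound plus 1 nM T3 (final) for 23.5 h at 37 °C. Viability was then read in the same wells by CellTiter-Fluor fluorescence after a further 30 min.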

[2] = qHTS assay to identify small molecule antagonists of the thyroid receptor (TR) signaling pathway (AID 743065); also: nearly all actives have a fitted effect of over 55% in size; also: potency is read from the fitted curve at half-maximal effect
Summary of the method: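 GH3.TRE-Luc rat pituitary cells carrying two TR response elements driving luciferase were plated for 4 h, given compound plus 1 nM T3 (final), and incubated 23.5 h at 37 C. ONE-Glo luminescence measured reporter inhibition; CellTiter-Fluor fluorescence tracked cytotoxicity.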

[3] = tested on: thyroid hormone receptor (rat, GH3 cells); assay: qHTS assay to identify small molecule agonists of the thyroid receptor (TR) signaling pathway (AID 743066; calls by dose curve)
[4] = target: Estrogen receptor (Homo sapiens) (UniProt P03372); assay: qHTS assay to identify small molecule antagonists of the estrogen receptor alpha (ER-alpha) signaling pathway (AID 743069; active = well fitted curve in the direction sought with a large enough effect in the signal ratio in the repeat runs, not every such curve was filed as active; inconclusive = weak or mixed curves, or effect the other way; inactive = no such curve, though single readings can be large or run the other way; the % refers to the signal ratio; also: potency is read from the fitted curve at half-maximal effect)
Summary of the method: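 A 17beta-estradiol challenge was applied right after compound transfer to ER-alpha-UAS-bla HEK293 cells previously kept in charcoal-stripped serum. Plates stood 18 hr at 37C and 5% CO2; fluorescence was read following 2 hr FRET substrate loading at room temperature.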

[5] = qHTS assay to identify small molecule antagonists of the estrogen receptor alpha (ER-alpha) signaling pathway - cell viability counter screen (AID 743074; calls by dose curve;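 also: HEK293 cells carrying ER-alpha-UAS-bla reporter stimulated with 17beta-estradiol; nearly all actives have a fitted effect of over 45% in size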)
[6] = target: Estrogen receptor (Homo sapiens) (UniProt P03372); assay: qHTS assay to identify small molecule agonists of the estrogen receptor alpha (ER-alpha) signaling pathway (AID 743075; calls by dose curve;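 also: HEK293 GripTite cells with ER-alpha and UAS-driven beta-lactamase reporter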; also: potency is read from the fitted curve at half-maximal effect)
[7] = target: Estrogen receptor (Homo sapiens) (UniProt P03372); assay: qHTS assay to identify small molecule agonists of the estrogen receptor alpha (ER-alpha) signaling pathway using the BG1 cell line (AID 743079); also: nearly all actives have a fitted effect of over 20% in size; also: potency is read from the fitted curve at half-maximal effect
[8] = qHTS assay to identify small molecule antagonists of the estrogen receptor alpha (ER-alpha) signaling pathway using the BG1 cell line (AID 743080; calls by dose curve;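 also: BG1 cells stimulated with 17beta-estradiol alongside compound; nearly all actives have a fitted effect of over 25% in size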; also: potency is read from the fitted curve at half-maximal effect)
Summary of the method: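 Luminescence from a 4×ERE-luciferase reporter in BG1-Luc-4E2 cells served as read-out. Cells, pre-cultured 5 days in stripped-serum phenol-red-free medium, were exposed to compound with 17beta-estradiol co-stimulation for 21.5 h at 37 C.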

[9] = qHTS assay to identify small molecule antagonists of the estrogen receptor alpha (ER-alpha) signaling pathway using the BG1 cell line - cell viability counter screen (AID 743081);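 also: compound given together with 17beta-estradiol as the ER stimulus; nearly all actives have a fitted effect of over 45% in size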; also: potency is read from the fitted curve at half-maximal effect
[10] = qHTS assay to identify aromatase inhibitors - cell viability counter screen (AID 743084);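 also: cells stimulated with testosterone during compound exposure; nearly all actives have a fitted effect of over 55% in size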; also: potency is read from the fitted curve at half-maximal effect
[11] = target: Aryl hydrocarbon receptor (Homo sapiens) (UniProt P35869); assay: qHTS assay to identify small molecule that activate the aryl hydrocarbon receptor (AhR) signaling pathway (AID 743085); also: nearly all actives have a fitted effect of over 15% in size; also: potency is read from the fitted curve at half-maximal effect;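 as to activation: HG2L7.5c1 human HepG2 liver cells with stably integrated DRE-driven firefly reporter; series mostly up to about 70 µM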
Summary of the method: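 HepG2 cells (HG2L7.5c1) stably carrying a firefly luciferase reporter driven by 20 dioxin responsive elements were exposed to compound for 24 h at 37C after a 5 h settling period; luminescence rise (ONE-Glo) indicated activation.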

[12] = target: Peroxisome proliferator-activated receptor gamma (Homo sapiens) (UniProt P37231); assay: qHTS assay to identify small molecule agonists of the peroxisome proliferator-activated receptor gamma (PPARg) signaling pathway (AID 743094; active = well fitted activation curve with a large enough effect in the signal ratio in the repeat runs, not every such curve was filed as active; inconclusive = weak or mixed curves, or effect the other way; inactive = no such curve, though single readings can be large or run the other way; the % refers to the signal ratio)
Summary of the method: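 HEK293H PPARg-bla cells, 5 h settle at 37C/5% CO2; compound (DMSO) 17 h, 37C; B/G FRET substrate 1 h RT; fluorescence intensity read-out. qHTS format.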

[13] = qHTS assay to identify small molecule antagonists of the peroxisome proliferator-activated receptor gamma (PPARg) signaling pathway - cell viability counter screen (AID 743194); also: nearly all actives have a fitted effect of over 55% in size
Summary of the method: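 PPARg-UAS-bla HEK293H cells were plated, rested 5 h at 37 C, then treated with compounds plus rosiglitazone (50 nM final) for 17 h at 37 C; viability was then read by CellTiter-Glo luminescence after 30 min at room temperature.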

[14] = qHTS assay for small molecule agonists of the antioxidant response element (ARE) signaling pathway (AID 743202; active = well fitted activation curve with a large enough effect in the signal ratio in the repeat runs, not every such curve was filed as active; inconclusive = weak or mixed curves, or effect the other way; inactive = no such curve, though single readings can be large or run the other way; the % refers to the signal ratio; also: potency is read from the fitted curve at half-maximal effect)
Summary of the method: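 Following a 16 h, 37 C exposure of reporter HepG2 cells (ARE-driven beta-lactamase, 2,000 cells/well) to compounds, FRET substrate was applied for 2 h at room temperature and fluorescence intensity recorded.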

[15] = qHTS assay for small molecule agonists of the antioxidant response element (ARE) signaling pathway - cell viability counter screen (AID 743203; calls by dose curve; also: nearly all actives have a fitted effect of over 55% in size; also: potency is read from the fitted curve at half-maximal effect)
Summary of the method: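 Luminescence read-out (CellTiter-Glo, 30 min at room temperature) measured cell viability in the same wells as the ARE beta-lactamase reporter. HepG2 ARE-bla cells were treated with compounds for 16 hrs at 37C/5% CO2.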

[16] = qHTS assay for small molecule activators of the heat shock response signaling pathway - cell viability counter screen (AID 743209); also: nearly all actives have a fitted effect of over 50% in size
Summary of the method: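 HSE-bla HeLa; 1500 cells/well; overnight 37 C, 5% CO2; compound 5 h 37 C; LiveBLAzer B/G substrate 2.5 h RT; CellTiter-Glo 30 min RT; luminescence.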

[17] = target: Aromatase (Homo sapiens) (UniProt P11511); assay: qHTS assay to identify aromatase inhibitors (AID 743083); also: nearly all actives have a fitted effect of over 55% in size; also: potency is read from the fitted curve at half-maximal effect
[18] = qHTS assay to identify small molecule that activate the aryl hydrocarbon receptor (AhR) signaling pathway - cell viability counter screen (AID 743086); also: nearly all actives have a fitted effect of over 45% in size; also: potency is read from the fitted curve at half-maximal effect
Summary of the method: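 HepG2-AhR-luc (HG2L7.5c1) cells, 4000/well, were preincubated 5 h at 37C, exposed to compound in qHTS format for 24 hr at 37C, then given CellTiter-Fluor for 30 min; viability was read as fluorescence in the reporter wells.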

[19] = qHTS assay for small molecule activators of the heat shock response signaling pathway (AID 743210; active = well fitted activation curve with a large enough effect in the signal ratio in the repeat runs, with a control signal flat, not every such curve was filed as active; inconclusive = weak or mixed curves; the % refers to the signal ratio; also: series mostly up to about 63 µM)
Summary of the method: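 Heat shock element–beta-lactamase HeLa reporter cells; qHTS with compounds for 5 h at 37 C; detection by FRET substrate fluorescence after 2.5 h at RT.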

[20] = target: Peroxisome proliferator-activated receptor gamma (Homo sapiens) (UniProt P37231); assay: qHTS assay to identify small molecule antagonists of the peroxisome proliferator-activated receptor gamma (PPARg) signaling pathway (AID 743191; calls by dose curve; also: series mostly up to about 63 µM; nearly all actives have a fitted effect of over 30% in size)
Summary of the method: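 GeneBLAzer PPARg UAS-bla HEK293H cells carrying a UAS-driven beta-lactamase reporter were plated at 3000 cells/well, preincubated 5 h at 37C, then given compound for 17 h at 37C; LiveBLAzer B/G FRET substrate was read after 1 h at room temperature.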

Sequence of Aromatase (Homo sapiens) (P11511 whole entry, looked up): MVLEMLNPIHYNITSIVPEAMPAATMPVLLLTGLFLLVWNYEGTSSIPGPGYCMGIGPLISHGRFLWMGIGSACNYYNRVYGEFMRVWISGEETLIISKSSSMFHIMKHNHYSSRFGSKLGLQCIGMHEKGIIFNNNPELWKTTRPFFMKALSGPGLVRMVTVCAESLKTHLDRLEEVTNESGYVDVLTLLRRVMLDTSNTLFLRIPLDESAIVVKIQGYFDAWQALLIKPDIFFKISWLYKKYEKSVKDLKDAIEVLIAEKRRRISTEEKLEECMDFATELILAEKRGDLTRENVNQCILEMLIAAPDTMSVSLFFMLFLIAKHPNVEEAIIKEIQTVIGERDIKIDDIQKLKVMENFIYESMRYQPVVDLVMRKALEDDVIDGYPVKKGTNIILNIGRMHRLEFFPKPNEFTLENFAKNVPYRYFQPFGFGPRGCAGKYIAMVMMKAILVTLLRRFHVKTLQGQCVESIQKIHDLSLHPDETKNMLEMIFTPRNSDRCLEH
Sequence of Aryl hydrocarbon receptor (Homo sapiens) (P35869 whole entry, looked up): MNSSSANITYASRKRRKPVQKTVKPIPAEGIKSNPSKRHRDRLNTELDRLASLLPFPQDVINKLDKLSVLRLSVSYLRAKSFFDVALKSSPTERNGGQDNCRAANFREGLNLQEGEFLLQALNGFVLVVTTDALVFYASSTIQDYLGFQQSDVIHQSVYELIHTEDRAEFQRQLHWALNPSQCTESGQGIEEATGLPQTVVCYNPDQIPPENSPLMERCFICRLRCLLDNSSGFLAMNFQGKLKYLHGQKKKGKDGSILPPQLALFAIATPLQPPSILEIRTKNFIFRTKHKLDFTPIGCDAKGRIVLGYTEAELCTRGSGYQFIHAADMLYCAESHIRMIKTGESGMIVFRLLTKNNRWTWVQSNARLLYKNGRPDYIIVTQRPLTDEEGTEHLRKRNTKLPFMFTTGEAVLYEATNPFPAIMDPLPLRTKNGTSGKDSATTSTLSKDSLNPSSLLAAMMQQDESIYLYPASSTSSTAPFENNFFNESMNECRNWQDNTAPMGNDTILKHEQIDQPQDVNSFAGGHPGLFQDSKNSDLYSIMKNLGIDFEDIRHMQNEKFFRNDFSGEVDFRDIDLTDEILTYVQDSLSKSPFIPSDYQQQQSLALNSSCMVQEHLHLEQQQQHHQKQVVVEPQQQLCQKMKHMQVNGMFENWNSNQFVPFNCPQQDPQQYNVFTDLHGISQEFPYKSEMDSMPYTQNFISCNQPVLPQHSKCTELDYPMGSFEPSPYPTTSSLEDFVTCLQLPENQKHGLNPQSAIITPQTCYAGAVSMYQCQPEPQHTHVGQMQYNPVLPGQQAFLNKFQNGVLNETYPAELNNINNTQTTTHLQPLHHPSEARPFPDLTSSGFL
Sequence of Estrogen receptor (Homo sapiens) (P03372 whole entry, looked up): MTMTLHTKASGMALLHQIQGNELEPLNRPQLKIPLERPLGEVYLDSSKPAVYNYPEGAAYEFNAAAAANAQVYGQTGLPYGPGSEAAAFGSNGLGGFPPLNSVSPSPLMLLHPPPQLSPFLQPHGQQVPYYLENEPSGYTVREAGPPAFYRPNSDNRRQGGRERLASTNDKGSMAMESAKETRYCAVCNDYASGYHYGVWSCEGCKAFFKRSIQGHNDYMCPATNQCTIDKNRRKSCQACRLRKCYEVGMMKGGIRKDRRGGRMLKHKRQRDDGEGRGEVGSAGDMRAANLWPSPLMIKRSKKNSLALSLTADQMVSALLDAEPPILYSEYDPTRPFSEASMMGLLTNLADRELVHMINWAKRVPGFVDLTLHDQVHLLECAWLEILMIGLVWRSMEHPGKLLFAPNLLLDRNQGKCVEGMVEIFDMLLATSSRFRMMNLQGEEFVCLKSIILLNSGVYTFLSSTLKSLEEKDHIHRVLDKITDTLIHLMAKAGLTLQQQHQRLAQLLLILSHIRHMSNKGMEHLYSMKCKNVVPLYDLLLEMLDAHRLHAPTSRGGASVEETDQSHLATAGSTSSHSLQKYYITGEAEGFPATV
Sequence of Peroxisome proliferator-activated receptor gamma (Homo sapiens) (P37231 whole entry, looked up): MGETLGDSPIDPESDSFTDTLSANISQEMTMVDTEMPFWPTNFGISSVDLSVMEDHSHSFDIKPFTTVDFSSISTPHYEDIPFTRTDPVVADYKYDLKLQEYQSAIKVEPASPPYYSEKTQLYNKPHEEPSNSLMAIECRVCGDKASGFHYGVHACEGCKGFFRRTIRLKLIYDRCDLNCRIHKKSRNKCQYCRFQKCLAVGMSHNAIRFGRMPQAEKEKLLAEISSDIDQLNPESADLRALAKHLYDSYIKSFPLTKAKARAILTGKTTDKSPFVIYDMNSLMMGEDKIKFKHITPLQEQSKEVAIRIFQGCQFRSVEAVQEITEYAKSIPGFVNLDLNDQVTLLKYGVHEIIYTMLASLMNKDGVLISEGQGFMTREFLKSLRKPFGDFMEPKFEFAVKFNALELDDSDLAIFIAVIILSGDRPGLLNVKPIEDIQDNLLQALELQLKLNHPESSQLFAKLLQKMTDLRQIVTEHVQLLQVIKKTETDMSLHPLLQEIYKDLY

Structure (SMILES)	Potency [1]	Potency [2]	Potency [3]	Potency [4]	Potency [5]	Potency [6]	Potency [7]	Potency [8]	Potency [9]	Potency [10]	Potency [11]	outcome [12]	Potency [13]	Potency [14]	Potency [15]	Potency [16]	Potency [17]	Potency [18]	outcome [19]	Potency [20]
C1CN(SSN2CCOCC2)CCO1	67.9 µM (active)	60.5 µM (active)	inactive	inactive	inactive	inactive	inactive	inactive	inactive	61.1 µM (active)	inactive	inactive	inactive	inactive	inactive	inactive				
C=C[Si](OCCOC)(OCCOC)OCCOC	inactive	inactive	inactive		inactive	inactive	inactive	inactive	inactive	inactive	inactive	inactive	inactive	inactive	inactive	inactive	inactive	inactive	inactive	
CCCCCC1C(=O)CCC1CC(=O)OC (stereo unspecified)	inactive	inactive	inactive		inactive	inactive	inactive	inactive	inactive	inactive	inactive	inactive	inactive	inactive	inactive	inactive	inactive			inactive
CCC/C=C/C=O	inactive	inactive	inactive	inactive	inactive	inactive	inactive	inactive	inactive	inactive	inactive	inactive	inactive	inactive	inactive	inactive	inactive		inactive	
NCCOCCO	inactive	inactive	inactive	inactive	inactive	inactive	inactive	inactive	inactive	inactive	inactive		inactive	inactive	inactive	inactive	inactive		inactive	
Nc1cc([N+](=O)[O-])ccc1C(=O)O	inactive	inactive	inactive	inactive		inactive	inactive and 77 µM (active)	inactive	inactive	inactive	21.7 µM (active)	inactive	inactive	inactive	inactive	inactive	inactive	inactive	inactive	
O=Cc1ccccc1C=O	10.6 µM (active) and 2.43 µM (active)	9.44 µM (active) and 2.17 µM (active)	inactive	inactive	inactive	23.9 µM [activator] (active) and inactive	21.1 µM (active) and 30.6 µM (active)		inactive	17.2 µM (active)	inactive			inactive	12.2 µM (active) and inactive	inactive	inactive and 8.63 µM (active)	inactive	inactive	
Nc1cc(Cl)c(N)c(Cl)c1	inactive	inactive	inactive	inactive	inactive	inactive	inactive	34.1 µM (active) and inactive	inactive	inactive	27.1 µM (active) and 21.7 µM (active)	inactive	inactive	27.3 µM (active)	inactive	inactive	inactive		inactive	
Cc1ccc(N)c([N+](=O)[O-])c1	inactive	inactive	inactive	inactive	inactive	inactive	38.1 µM (active) and inactive	inactive	inactive	inactive		inactive	inactive	inactive	inactive	inactive	inactive		inactive	inactive
CC(=O)Oc1ccc(C(c2ccc(OC(C)=O)cc2)c2ccccn2)cc1	inactive	inactive	inactive	19 µM [inconclusive] (active) and 24.4 µM [inconclusive] (active)	inactive	3.01 µM [activator] (active)			2.11 µM (active) and 1.92 µM (active)	inactive	inactive	inactive	inactive	inactive	inactive	inactive	inactive	inactive	inactive	inactive
COC(=O)c1ccc(C)cc1	inactive	inactive	inactive		inactive	inactive	inactive	inactive	inactive	inactive	inactive		inactive	inactive	inactive	inactive	inactive	inactive	inactive	
O=C1CCc2ccccc2O1	inactive	inactive	inactive	inactive	inactive	inactive	inactive	inactive	inactive	inactive	inactive	inactive	inactive	inactive	inactive	inactive	inactive	inactive	inactive	
CC(=O)O[C@]1(C(C)=O)CC[C@H]2[C@@H]3C=C(Cl)C4=CC(=O)CC[C@]4(C)[C@H]3CC[C@@]21C	inactive	26.6 µM (active) and 54.4 µM (active)	inactive		inactive	inactive			inactive	inactive	inactive					inactive	inactive	inactive	inactive	
CC1(C)OC(=O)NC1=O	inactive	inactive	inactive		inactive				inactive	inactive	inactive	inactive	inactive	inactive	inactive	inactive	inactive	inactive	inactive	inactive
CCC(=O)O[C@H]1[C@H](O[C@@H]2[C@@H](C)[C@H](O[C@H]3C[C@@](C)(OC)[C@@H](O)[C@H](C)O3)[C@@H](C)C(=O)O[C@H](CC)[C@@](C)(O)[C@H](O)[C@@H](C)C(=O)[C@H](C)C[C@@]2(C)O)O[C@H](C)C[C@@H]1N(C)C	13.3 µM (active) and 36.1 µM (active)	11.9 µM (active) and 36.1 µM (active)	inactive		inactive				26.6 µM (active) and 32.2 µM (active)	18.1 µM (active)	inactive	inactive	inactive	inactive	40.5 µM (active) and inactive	inactive	inactive		inactive	
C[C@]12C=CC(=O)C=C1CC[C@H]1[C@@H]3C[C@@H](O)[C@](O)(C(=O)CO)[C@@]3(C)C[C@H](O)[C@@]12F	inactive	inactive	inactive		inactive	inactive	4.73 µM (active) and 48.6 µM (active)		inactive	inactive	inactive	inactive	inactive	inactive	inactive	inactive	inactive	inactive	inactive	inactive
[Na+]	inactive	inactive	inactive		inactive	inactive	inactive	inactive	inactive	inactive	inactive	inactive	inactive	inactive	inactive	inactive	inactive		inactive	
COC(=O)C(C)Oc1ccc(Oc2ncc(C(F)(F)F)cc2Cl)cc1 (stereo unspecified)	inactive	inactive	inactive		inactive	inactive		inactive	inactive	inactive	inactive	inactive	inactive		inactive	inactive	inactive	inactive	inactive	inactive
CC1(C)NC(=O)N(c2ccc([N+](=O)[O-])c(C(F)(F)F)c2)C1=O	inactive	23.7 µM (active) and 24.3 µM (active)	inactive		inactive				inactive	inactive	inactive	inactive	inactive	6.86 µM (active) and 26.6 µM (active)	inactive	inactive	inactive and 27.3 µM (active)	inactive	inactive	inactive
O=[Se](O)O	inactive	inactive	inactive		inactive	inactive	inactive	inactive	6.87 µM (active) and inactive	inactive			inactive	inactive	inactive	inactive	inactive	27.3 µM (active) and inactive	inactive	
C=CC(C)(O)CCC=C(C)C (stereo unspecified)	inactive	inactive	inactive		inactive				inactive	inactive	inactive	inactive	inactive	inactive	inactive	inactive	inactive	inactive	inactive	inactive
IC(I)I	inactive	inactive	inactive		inactive				inactive	inactive	inactive	inactive	inactive	inactive	inactive	inactive	inactive		inactive	inactive
CCc1cccc2c3c([nH]c12)C(CC)(CC(=O)O)OCC3 (stereo unspecified)	inactive	inactive	inactive		inactive	inactive	inactive	inactive	inactive	inactive	inactive	inactive	inactive	inactive	inactive	inactive	inactive		inactive	
c1ccc2cc3ccccc3cc2c1	inactive	inactive	inactive		inactive	inactive			inactive	inactive		inactive	inactive	inactive	inactive	inactive	inactive	inactive		inactive
C=C1C[C@H]2[C@@H]3C=C(C)C4=CC(=O)CC[C@]4(C)[C@H]3CC[C@]2(C)[C@@]1(OC(C)=O)C(C)=O	inactive	23.7 µM (active) and 15.7 µM (active)	inactive		inactive		inactive	inactive	inactive	inactive	inactive	inactive	inactive	17.6 µM (active) and 29.8 µM (active)	inactive	inactive	inactive	inactive	inactive	inactive
Nc1ccc(N)c(Cl)c1	inactive	inactive	inactive		inactive			inactive	inactive	61 µM (active) and inactive	54.4 µM (active) and 15.4 µM (active)		inactive	27.3 µM (active)	68.5 µM (active) and inactive	inactive	61 µM (active) and inactive	inactive		
CCOC(=O)C(C)Oc1ccc(Oc2cnc3cc(Cl)ccc3n2)cc1 (stereo unspecified)	inactive	inactive	inactive		inactive	inactive	inactive	inactive	inactive	inactive		inactive	inactive	inactive	inactive	inactive	inactive	inactive		
O=C(O)c1ccc(O)cc1	inactive	inactive	inactive		inactive				inactive	inactive	inactive	inactive	inactive		inactive	inactive	inactive	inactive	inactive	
CCCCCCOCCOCCO	inactive	inactive	inactive		inactive				inactive	inactive	inactive		inactive	inactive	inactive	inactive	inactive		inactive	
CC(=O)O[C@]1(C(C)=O)CC[C@H]2[C@@H]3C=C(C)C4=CC(=O)CC[C@]4(C)[C@H]3CC[C@@]21C	inactive	27.3 µM (active)	inactive		inactive	inactive	inactive	inactive	inactive	inactive	inactive	inactive	inactive	19.3 µM (active) and 11.9 µM (active)	inactive	inactive	inactive		inactive	
